# Results: PubChem BioAssay (EPA / NIEHS)
# Active and inactive are the calls of the source. How the source made its calls: active means hit-call score of the fitted dose curve at least 0.9, where 1 is the maximum; inactive means score below 0.9.
# Experiments:
# [1] = read-out: Interleukin-1 alpha (IL1a), IL1A (gene 3552); experiment: BSK_LPS_IL1a: BioMAP Diversity Plus: LPS Assay for Interleukin-1 alpha (IL1a) Biomarker Activity (AID 2283080); conditions: primary human HUVEC with PBMC; actives raise or lower the signal
# Method in brief: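 Human umbilical vein endothelial cells co-cultured with peripheral blood mononuclear cells were LPS-stimulated and exposed to test chemicals for 24 h. IL-1 alpha was quantified by ELISA, with bidirectional curve fitting against DMSO as the negative control and baseline.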
# [2] = read-out: Monocyte Chemoattractant Protein-1 (MCP1), CCL2 (gene 6347); experiment: BSK_LPS_MCP1: BioMAP Diversity Plus: LPS Assay for Monocyte Chemoattractant Protein-1 (MCP1) Biomarker Activity (AID 2283081); conditions: primary human HUVEC with PBMC; actives raise or lower the signal
# Method in brief: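 HUVEC plus PBMC co-culture (human primary cells, LPS system) exposed to test chemical for 24 h; MCP-1 measured by ELISA. Bidirectional curve fitting against DMSO baseline; parallel SRB total-protein staining flags overt cytotoxicity.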
# [3] = BSK_LPS_PGE2: BioMAP Diversity Plus: LPS Assay for Prostaglandin E2 (PGE2) Biomarker Activity (AID 2283082); conditions: primary human HUVEC with PBMC; actives raise or lower the signal;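 on AC50: secreted prostaglandin E2 measured by ELISA in LPS-stimulated co-culture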
# Method in brief: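 ELISA read-out of PGE2 from human umbilical vein endothelial cells co-cultured with peripheral blood mononuclear cells under LPS, 24 h post-dose. Gain or loss of signal scored relative to DMSO baseline.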
# [4] = read-out: Macrophage colony-stimulating factor (MCSF), CSF1 (gene 1435); experiment: BSK_LPS_MCSF: BioMAP Diversity Plus: LPS Assay for Macrophage colony-stimulating factor (MCSF) Biomarker Activity (AID 2283083); conditions: primary human HUVEC with PBMC; actives raise or lower the signal
# Method in brief: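 Human umbilical vein endothelial cells co-cultured with peripheral blood mononuclear cells were exposed to compound for 24 h. M-CSF levels were measured by ELISA, and bidirectional curve fitting used DMSO as the negative control and baseline.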
# [5] = read-out: Tissue Factor, F3 (gene 2152); experiment: BSK_LPS_TissueFactor: BioMAP Diversity Plus: LPS Assay for Tissue Factor Biomarker Activity (AID 2283084); conditions: primary human HUVEC with PBMC; actives raise or lower the signal
# Method in brief: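 Human umbilical vein endothelial cells co-cultured with peripheral blood mononuclear cells were dosed and stimulated with LPS. Cell-surface CD142 was quantified by ELISA at 24 h. Activity was fitted bidirectionally against DMSO baseline.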
# [6] = read-out: Tumor necrosis factor (Homo sapiens) (UniProt P01375); experiment: BSK_LPS_TNFa: BioMAP Diversity Plus: LPS Assay for Tumour Necrosis Factor alpha (TNFa) Biomarker Activity (AID 2283085); conditions: primary human HUVEC with PBMC; actives raise or lower the signal;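 on AC50: TNFa protein level quantified by ELISA in the co-culture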
# Method in brief: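 HUVEC/PBMC co-culture, LPS-stimulated; 24 h post-dose; TNFa by ELISA; gain or loss of signal fitted bidirectionally vs DMSO baseline.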
# [7] = read-out: Vascular cell adhesion molecule 1 (VCAM1), VCAM1 (gene 7412); experiment: BSK_LPS_VCAM1: BioMAP Diversity Plus: LPS Assay for Vascular cell adhesion molecule 1 (VCAM1) Biomarker Activity (AID 2283086); conditions: primary human HUVEC with PBMC; actives raise or lower the signal
# Method in brief: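 ELISA read-out of VCAM-1 at 24 h post-dosing in an LPS-driven HUVEC/PBMC primary human co-culture; gain or loss of signal fitted bidirectionally against DMSO baseline. Cytotoxicity tracked in parallel cultures by SRB total-protein staining.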
# CD38, CD38 (gene 952) = experiment: BSK_SAg_CD38: BioMAP Diversity Plus: SAg Assay for CD38 Biomarker Activity (AID 2283087); conditions: primary human HUVEC with PBMC; actives raise or lower the signal
# Method in brief: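 Measures CD38 on a human endothelial/PBMC co-culture driven by SEB and TSST-1, 24 h after compound exposure, using ELISA with fluorescence detection; DMSO defines baseline for bidirectional curve fitting.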
# CD40, CD40 (gene 958) = experiment: BSK_SAg_CD40: BioMAP Diversity Plus: SAg Assay for CD40 Biomarker Activity (AID 2283088); conditions: primary human HUVEC with PBMC; actives raise or lower the signal
# Method in brief: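 Human umbilical vein endothelial cells co-cultured with PBMC; CD40 levels measured by ELISA with fluorescence read-out 24 h after chemical dosing. Gain or loss of signal fitted bidirectionally against DMSO baseline.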
# CD69, CD69 (gene 969) = experiment: BSK_SAg_CD69: BioMAP Diversity Plus: SAg Assay for CD69 Biomarker Activity (AID 2283089); conditions: primary human HUVEC with PBMC; actives raise or lower the signal;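 on AC50: cell surface CD69 protein quantified by ELISA with fluorescence detection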
# Method in brief: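 Values derive from bidirectional fitting relative to DMSO vehicle. Cells: umbilical vein endothelium plus peripheral blood mononuclear cells, treated 24 h before fluorescent ELISA for CD69.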
# [8] = read-out: Monocyte Chemoattractant Protein-1 (MCP1), CCL2 (gene 6347); experiment: BSK_SAg_MCP1: BioMAP Diversity Plus: SAg Assay for Monocyte Chemoattractant Protein-1 (MCP1) Biomarker Activity (AID 2283090); conditions: primary human HUVEC with PBMC; actives raise or lower the signal
# Method in brief: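 Values derive from bidirectional fitting of ELISA-measured MCP1 against DMSO controls. Readings were taken 24 h after dosing human vascular endothelial cells co-cultured with peripheral blood mononuclear cells under superantigen stimulation.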
# [9] = read-out: E-selectin (Homo sapiens) (UniProt P16581); experiment: BSK_SAg_Eselectin: BioMAP Diversity Plus: SAg Assay for Eselectin Biomarker Activity (AID 2283091); conditions: primary human HUVEC with PBMC; actives raise or lower the signal
# Method in brief: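 HUVEC co-cultured with PBMC, compound dosed then read at 24 h; E-selectin measured by ELISA. Activity fitted bidirectionally against DMSO as negative control and baseline.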
# [10] = read-out: Monokine induced gamma interferon (MIG), CXCL9 (gene 4283); experiment: BSK_SAg_MIG: BioMAP Diversity Plus: SAg Assay for Monokine induced gamma interferon (MIG) Biomarker Activity (AID 2283092); conditions: primary human HUVEC with PBMC; actives raise or lower the signal
# Method in brief: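 Values reflect bidirectional fitting of ELISA-measured MIG against DMSO vehicle, taken 24 h after dosing of a co-culture of human umbilical vein endothelial cells and peripheral blood mononuclear cells.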
# [11] = BSK_SAg_PBMCCytotoxicity: PBMC Cytotoxicity Assessment in the BioMAP Diversity Plus: SAg Assay (AID 2283093); conditions: primary human HUVEC with PBMC;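 further: PBMC viability measured as Alamar Blue reduction fluorescence at 546/580 nm; fitted both ways against DMSO so a hit may be loss or gain of signal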;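 on AC50: PBMC superantigen activated with SEB plus TSST-1 one hour after compound addition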
# Method in brief: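 Alamar Blue reduction (6 h, ex/em 546/580 nm) read after 90 h culture of PBMC pre-dosed 1 h then stimulated with SEB plus TSST-1, 20 ng/mL each. Gain or loss of signal fitted relative to DMSO.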
# [12] = read-out: Interleukin-8 (IL8), CXCL8 (gene 3576); experiment: BSK_SAg_IL8: BioMAP Diversity Plus: SAg Assay for Interleukin-8 (IL8) Biomarker Activity (AID 2283094); conditions: primary human HUVEC with PBMC; actives raise or lower the signal
# Method in brief: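 HUVEC/PBMC co-culture, 24 h post-dose; IL-8 by ELISA. Gain or loss of signal fitted bidirectionally vs DMSO baseline.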
# [13] = BSK_SAg_Proliferation: Cell Proliferation Assessment in the BioMAP Diversity Plus: SAg Assay (AID 2283095); conditions: primary human HUVEC with PBMC;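 further: relative cell number as total protein by SRB absorbance in sub-confluent culture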
# Method in brief: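 HUVEC/PBMC co-culture, 96-well. TCA-fixed (10%), 0.1% SRB stain, A560 at 96 h. Protein content used as viability readout; bidirectional fitting vs DMSO control.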
# [14] = BSK_SAg_SRB: Viability Assessment in the BioMAP Diversity Plus: SAg Assay (AID 2283096); conditions: primary human HUVEC with PBMC;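 further: cells read one day after compound addition; hits may be either gain or loss of signal compared with DMSO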
# Method in brief: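 SRB absorbance at 560 nm served as the viability read-out. Cells (HUVEC plus peripheral blood mononuclear cells) were TCA-fixed and stained 24 h post-dosing; activity fitted in both directions against DMSO controls.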
# Sequence of E-selectin (Homo sapiens) (P16581 whole entry, looked up): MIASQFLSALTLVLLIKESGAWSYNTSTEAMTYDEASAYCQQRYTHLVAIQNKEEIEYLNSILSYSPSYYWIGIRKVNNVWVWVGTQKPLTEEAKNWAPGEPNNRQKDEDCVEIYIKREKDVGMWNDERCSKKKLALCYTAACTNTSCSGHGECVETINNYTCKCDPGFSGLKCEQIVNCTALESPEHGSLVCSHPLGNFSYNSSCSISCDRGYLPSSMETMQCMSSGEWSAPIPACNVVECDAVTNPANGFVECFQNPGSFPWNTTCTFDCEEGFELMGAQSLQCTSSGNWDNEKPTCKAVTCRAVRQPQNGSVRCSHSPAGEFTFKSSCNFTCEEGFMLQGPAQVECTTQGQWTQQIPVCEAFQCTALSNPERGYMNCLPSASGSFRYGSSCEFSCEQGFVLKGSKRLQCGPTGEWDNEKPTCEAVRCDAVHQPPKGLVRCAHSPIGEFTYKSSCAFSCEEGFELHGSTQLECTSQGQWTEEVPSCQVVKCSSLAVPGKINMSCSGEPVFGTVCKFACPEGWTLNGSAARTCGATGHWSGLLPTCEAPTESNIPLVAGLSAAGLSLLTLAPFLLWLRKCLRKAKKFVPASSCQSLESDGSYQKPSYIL
# Sequence of Tumor necrosis factor (Homo sapiens) (P01375 whole entry, looked up): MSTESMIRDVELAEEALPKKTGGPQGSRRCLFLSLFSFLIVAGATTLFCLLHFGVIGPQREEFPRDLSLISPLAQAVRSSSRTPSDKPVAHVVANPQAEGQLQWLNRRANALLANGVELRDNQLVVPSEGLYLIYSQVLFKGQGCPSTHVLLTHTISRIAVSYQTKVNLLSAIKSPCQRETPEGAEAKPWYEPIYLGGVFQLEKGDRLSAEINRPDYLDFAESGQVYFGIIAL
smiles,measurement,setting,value
C=CC(=O)OCCCCCCCC(C)C,outcome,[1],inactive
same,outcome,[2],inactive
same,outcome,[3],inactive
same,outcome,[4],inactive
same,outcome,[5],inactive
same,outcome,[6],inactive
same,outcome,[7],inactive
same,outcome,"CD38, CD38 (gene 952)",inactive
same,outcome,"CD40, CD40 (gene 958)",inactive
same,outcome,"CD69, CD69 (gene 969)",inactive
same,outcome,[8],inactive
same,outcome,[9],inactive
same,outcome,[10],inactive
same,AC50,[11],20 µM (active)
same,outcome,[12],inactive
same,AC50,[13],23.3 µM (active)
same,outcome,[14],inactive
CC(C)C(=O)OCCc1ccccc1,outcome,[1],inactive
same,outcome,[3],inactive
same,outcome,[4],inactive
same,outcome,[5],inactive
same,outcome,[6],inactive
same,outcome,[7],inactive
same,outcome,"CD38, CD38 (gene 952)",inactive
same,outcome,"CD40, CD40 (gene 958)",inactive
same,outcome,"CD69, CD69 (gene 969)",inactive
same,outcome,[8],inactive
same,outcome,[9],inactive
same,outcome,[10],inactive
same,outcome,[11],inactive
same,outcome,[12],inactive
same,outcome,[13],inactive
same,outcome,[14],inactive
Clc1cc(Cl)c(Cl)c(Cl)c1Cl,AC50,[1],16.2 µM (active)
same,outcome,[2],inactive
same,outcome,[3],inactive
same,outcome,[4],inactive
same,outcome,[5],inactive
same,outcome,[6],inactive
same,outcome,[7],inactive
same,outcome,"CD38, CD38 (gene 952)",inactive
same,outcome,"CD40, CD40 (gene 958)",inactive
same,outcome,"CD69, CD69 (gene 969)",inactive
same,outcome,[8],inactive
same,outcome,[9],inactive
same,outcome,[10],inactive
same,outcome,[11],inactive
same,outcome,[12],inactive
same,outcome,[13],inactive
same,outcome,[14],inactive
CC(c1cc(C(C)(C)C)cc(C(C)(C)C)c1O)c1cc(C(C)(C)C)cc(C(C)(C)C)c1O,outcome,[1],inactive
same,outcome,[2],inactive
same,outcome,[3],inactive
same,outcome,[4],inactive
same,outcome,[5],inactive
same,outcome,[6],inactive
same,outcome,[7],inactive
same,outcome,"CD38, CD38 (gene 952)",inactive
same,outcome,"CD40, CD40 (gene 958)",inactive
same,outcome,"CD69, CD69 (gene 969)",inactive
same,outcome,[8],inactive
same,outcome,[9],inactive
same,outcome,[10],inactive
same,outcome,[11],inactive
same,outcome,[12],inactive
same,AC50,[13],5.29 µM (active)
same,outcome,[14],inactive
CC(C)CCCCCOC(=O)CS,outcome,[1],inactive
same,outcome,[2],inactive
same,outcome,[3],inactive
same,outcome,[4],inactive
same,outcome,[5],inactive
same,outcome,[6],inactive
same,outcome,[7],inactive
same,outcome,"CD38, CD38 (gene 952)",inactive
same,outcome,"CD40, CD40 (gene 958)",inactive
same,outcome,"CD69, CD69 (gene 969)",inactive
same,outcome,[8],inactive
same,outcome,[9],inactive
same,outcome,[10],inactive
same,outcome,[11],inactive
same,outcome,[12],inactive
same,outcome,[13],inactive
same,outcome,[14],inactive
CCCCCCCCC(CO)CCCCCC (stereo not given),outcome,[1],inactive
same,outcome,[2],inactive
same,outcome,[3],inactive
same,outcome,[4],inactive
same,outcome,[5],inactive
same,outcome,[6],inactive
same,outcome,[7],inactive
same,outcome,"CD38, CD38 (gene 952)",inactive
same,outcome,"CD40, CD40 (gene 958)",inactive
same,outcome,"CD69, CD69 (gene 969)",inactive
same,outcome,[8],inactive
same,outcome,[9],inactive
same,outcome,[10],inactive
same,outcome,[11],inactive
same,outcome,[12],inactive
same,outcome,[13],inactive
same,outcome,[14],inactive
CCCC(C)C(=O)OCC (stereo not given),outcome,[1],inactive
same,outcome,[3],inactive
same,outcome,[4],inactive
same,outcome,[5],inactive
same,outcome,[6],inactive
same,outcome,[7],inactive
same,outcome,"CD38, CD38 (gene 952)",inactive
same,outcome,"CD40, CD40 (gene 958)",inactive
same,outcome,"CD69, CD69 (gene 969)",inactive
same,outcome,[8],inactive
same,outcome,[9],inactive
same,outcome,[10],inactive
same,outcome,[11],inactive
same,outcome,[12],inactive
same,outcome,[13],inactive
same,outcome,[14],inactive
O=C1CCCCCCCCCCCN1,outcome,[1],inactive
same,outcome,[2],inactive
same,outcome,[3],inactive
same,outcome,[4],inactive
same,outcome,[5],inactive
same,AC50,[6],11.9 µM (active)
same,outcome,[7],inactive
same,outcome,"CD38, CD38 (gene 952)",inactive
same,outcome,"CD40, CD40 (gene 958)",inactive
same,outcome,"CD69, CD69 (gene 969)",inactive
same,outcome,[8],inactive
same,outcome,[9],inactive
same,outcome,[10],inactive
same,outcome,[11],inactive
same,outcome,[12],inactive
same,outcome,[13],inactive
same,outcome,[14],inactive
C=CC(=O)OCC(C)OCC(C)OCC(C)OC(=O)C=C (stereo not given),AC50,[1],9.53 µM (active)
same,AC50,[3],5.46 µM (active)
same,AC50,[4],10 µM (active)
same,AC50,[5],10.6 µM (active)
same,outcome,[6],inactive
same,AC50,[7],8.45 µM (active)
same,AC50,"CD38, CD38 (gene 952)",7.74 µM (active)
same,AC50,"CD40, CD40 (gene 958)",8.77 µM (active)
same,AC50,"CD69, CD69 (gene 969)",7.77 µM (active)
same,AC50,[8],10.5 µM (active)
same,AC50,[9],5.5 µM (active)
same,AC50,[10],20 µM (active)
same,AC50,[11],5.29 µM (active)
same,AC50,[12],3.14 µM (active)
same,AC50,[13],2.88 µM (active)
same,AC50,[14],21.6 µM (active)
